Assay [1] addresses Mast/stem cell growth factor receptor Kit (Homo sapiens) (UniProt P10721). The note with it: at 1 µM.
For assay [2], the system named is Mast/stem cell growth factor receptor Kit (Homo sapiens), P10721 [D816V]. The note with it: at 0.1 µM.
For assay [3] the test system is unchanged. The note with it: at 1 µM.
For assay [4], the system named is Mast/stem cell growth factor receptor Kit (Homo sapiens), P10721 [T670I]. The note with it: at 0.1 µM.
Assay [5] has the same test system. The note with it: at 1 µM.
Assay [6] has as its system Mast/stem cell growth factor receptor Kit (Homo sapiens), P10721 [V560G]. The note with it: at 0.1 µM.
Assay [7] shares this test system. The note with it: at 1 µM.
The target in assay [8] is Tyrosine-protein kinase Lck (Homo sapiens) (UniProt P06239). The note with it: at 0.1 µM.
Assay [9] has the same target. The note with it: at 1 µM.
The target in assay [10] is Leukocyte tyrosine kinase receptor (Homo sapiens) (UniProt P29376). The note with it: at 0.1 µM.
For assay [11] the target is unchanged. The note with it: at 1 µM.
Assay [12] addresses Tyrosine-protein kinase Lyn (Homo sapiens) (UniProt P07948). The note with it: at 0.1 µM.
Assay [13] shares this target. The note with it: at 1 µM.
Assay [14] shares this target. The note with it: at 0.1 µM. This is another data set of the same source.
Assay [15] has the same target. The note with it: at 1 µM. This is another data set of the same source.
Assay [16] deals with T1, Tyrosine-protein kinase Mer (Homo sapiens) (UniProt Q12866).
T1 sequence (whole entry): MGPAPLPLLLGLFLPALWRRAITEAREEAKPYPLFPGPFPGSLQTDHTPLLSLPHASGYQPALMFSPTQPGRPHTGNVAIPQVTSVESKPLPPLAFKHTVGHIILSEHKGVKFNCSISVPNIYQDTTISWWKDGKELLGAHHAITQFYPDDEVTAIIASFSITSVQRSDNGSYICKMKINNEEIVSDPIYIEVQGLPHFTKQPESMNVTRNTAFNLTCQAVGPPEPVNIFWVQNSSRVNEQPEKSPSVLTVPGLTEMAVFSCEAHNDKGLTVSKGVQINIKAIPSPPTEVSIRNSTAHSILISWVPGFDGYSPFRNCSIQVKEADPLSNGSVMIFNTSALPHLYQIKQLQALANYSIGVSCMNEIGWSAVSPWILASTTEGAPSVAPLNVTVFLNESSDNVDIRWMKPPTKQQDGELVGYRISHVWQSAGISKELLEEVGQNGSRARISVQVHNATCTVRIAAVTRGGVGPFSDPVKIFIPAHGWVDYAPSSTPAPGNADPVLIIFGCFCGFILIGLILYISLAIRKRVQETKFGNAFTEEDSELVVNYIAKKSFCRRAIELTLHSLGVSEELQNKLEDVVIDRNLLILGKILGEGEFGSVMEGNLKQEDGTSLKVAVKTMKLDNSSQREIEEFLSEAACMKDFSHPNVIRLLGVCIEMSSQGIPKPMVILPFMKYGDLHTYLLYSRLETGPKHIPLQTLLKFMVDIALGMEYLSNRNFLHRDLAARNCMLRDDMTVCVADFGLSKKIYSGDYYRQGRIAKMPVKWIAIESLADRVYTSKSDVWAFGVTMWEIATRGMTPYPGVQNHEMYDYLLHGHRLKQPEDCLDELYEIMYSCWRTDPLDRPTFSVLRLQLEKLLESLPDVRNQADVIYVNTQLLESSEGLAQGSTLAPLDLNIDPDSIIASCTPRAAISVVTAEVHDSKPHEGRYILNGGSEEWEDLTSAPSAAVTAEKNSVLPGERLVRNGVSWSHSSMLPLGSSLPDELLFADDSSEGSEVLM
The note with it: at 0.1 µM.

Assay [17] concerns the target T1, Tyrosine-protein kinase Mer (Homo sapiens). The note with it: at 1 µM.
The target of assay [18] is Hepatocyte growth factor receptor (Homo sapiens) (UniProt P08581). The note with it: at 0.1 µM.
Assay [19] shares this target. The note with it: at 1 µM.
Assay [20] deals with T2, Muscle, skeletal receptor tyrosine-protein kinase (Homo sapiens) (UniProt O15146).
T2 sequence (whole entry): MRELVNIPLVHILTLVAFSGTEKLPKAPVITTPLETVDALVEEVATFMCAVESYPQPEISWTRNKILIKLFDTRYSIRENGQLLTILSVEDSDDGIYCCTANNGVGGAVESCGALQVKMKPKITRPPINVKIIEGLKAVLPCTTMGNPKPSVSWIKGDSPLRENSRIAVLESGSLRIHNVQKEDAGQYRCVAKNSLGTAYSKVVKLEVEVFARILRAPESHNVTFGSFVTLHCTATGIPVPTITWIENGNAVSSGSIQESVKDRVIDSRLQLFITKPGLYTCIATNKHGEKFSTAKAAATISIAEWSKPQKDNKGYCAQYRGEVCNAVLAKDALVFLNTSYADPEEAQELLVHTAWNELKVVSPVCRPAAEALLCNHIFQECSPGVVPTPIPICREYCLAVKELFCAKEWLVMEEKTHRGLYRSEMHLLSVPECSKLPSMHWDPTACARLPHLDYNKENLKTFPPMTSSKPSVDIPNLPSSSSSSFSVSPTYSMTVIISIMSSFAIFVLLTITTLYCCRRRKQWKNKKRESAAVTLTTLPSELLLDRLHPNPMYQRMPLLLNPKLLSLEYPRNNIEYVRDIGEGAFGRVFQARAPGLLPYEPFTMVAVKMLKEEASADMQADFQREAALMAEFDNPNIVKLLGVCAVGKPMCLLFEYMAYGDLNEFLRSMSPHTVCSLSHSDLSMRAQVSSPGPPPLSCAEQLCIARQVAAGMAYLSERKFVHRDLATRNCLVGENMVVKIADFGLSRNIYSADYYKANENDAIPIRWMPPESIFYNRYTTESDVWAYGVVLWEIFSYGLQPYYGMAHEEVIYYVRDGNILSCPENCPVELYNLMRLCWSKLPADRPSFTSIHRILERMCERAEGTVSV
The note with it: at 0.1 µM.

Each structure is given as a SMILES string.

Mast/stem cell growth factor receptor Kit (Homo sapiens), sequence (P10721 whole entry): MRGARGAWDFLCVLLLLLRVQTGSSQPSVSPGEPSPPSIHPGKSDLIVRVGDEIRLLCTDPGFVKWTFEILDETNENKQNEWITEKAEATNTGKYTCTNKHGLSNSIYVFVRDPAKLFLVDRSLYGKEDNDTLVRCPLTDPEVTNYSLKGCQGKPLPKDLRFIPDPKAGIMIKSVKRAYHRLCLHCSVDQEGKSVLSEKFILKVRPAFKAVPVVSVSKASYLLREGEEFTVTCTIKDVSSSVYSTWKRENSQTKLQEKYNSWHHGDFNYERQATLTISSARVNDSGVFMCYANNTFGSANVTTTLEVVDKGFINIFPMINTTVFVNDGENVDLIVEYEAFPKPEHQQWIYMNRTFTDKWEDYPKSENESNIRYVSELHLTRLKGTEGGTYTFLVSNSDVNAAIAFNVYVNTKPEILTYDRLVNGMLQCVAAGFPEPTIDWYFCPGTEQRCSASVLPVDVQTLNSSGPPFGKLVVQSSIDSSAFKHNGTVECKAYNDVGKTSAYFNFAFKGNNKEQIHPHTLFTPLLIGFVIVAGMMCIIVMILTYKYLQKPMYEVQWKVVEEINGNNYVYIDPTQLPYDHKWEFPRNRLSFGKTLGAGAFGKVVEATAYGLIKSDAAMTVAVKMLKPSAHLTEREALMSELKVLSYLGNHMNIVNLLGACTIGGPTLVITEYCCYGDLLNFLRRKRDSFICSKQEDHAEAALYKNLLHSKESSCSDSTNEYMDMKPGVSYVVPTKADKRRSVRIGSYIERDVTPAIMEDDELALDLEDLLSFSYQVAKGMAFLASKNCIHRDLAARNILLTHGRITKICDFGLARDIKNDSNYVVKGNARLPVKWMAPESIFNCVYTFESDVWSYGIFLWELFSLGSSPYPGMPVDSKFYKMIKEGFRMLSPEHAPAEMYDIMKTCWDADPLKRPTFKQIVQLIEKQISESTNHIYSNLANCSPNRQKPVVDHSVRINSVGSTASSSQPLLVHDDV
Leukocyte tyrosine kinase receptor (Homo sapiens), sequence (P29376 whole entry): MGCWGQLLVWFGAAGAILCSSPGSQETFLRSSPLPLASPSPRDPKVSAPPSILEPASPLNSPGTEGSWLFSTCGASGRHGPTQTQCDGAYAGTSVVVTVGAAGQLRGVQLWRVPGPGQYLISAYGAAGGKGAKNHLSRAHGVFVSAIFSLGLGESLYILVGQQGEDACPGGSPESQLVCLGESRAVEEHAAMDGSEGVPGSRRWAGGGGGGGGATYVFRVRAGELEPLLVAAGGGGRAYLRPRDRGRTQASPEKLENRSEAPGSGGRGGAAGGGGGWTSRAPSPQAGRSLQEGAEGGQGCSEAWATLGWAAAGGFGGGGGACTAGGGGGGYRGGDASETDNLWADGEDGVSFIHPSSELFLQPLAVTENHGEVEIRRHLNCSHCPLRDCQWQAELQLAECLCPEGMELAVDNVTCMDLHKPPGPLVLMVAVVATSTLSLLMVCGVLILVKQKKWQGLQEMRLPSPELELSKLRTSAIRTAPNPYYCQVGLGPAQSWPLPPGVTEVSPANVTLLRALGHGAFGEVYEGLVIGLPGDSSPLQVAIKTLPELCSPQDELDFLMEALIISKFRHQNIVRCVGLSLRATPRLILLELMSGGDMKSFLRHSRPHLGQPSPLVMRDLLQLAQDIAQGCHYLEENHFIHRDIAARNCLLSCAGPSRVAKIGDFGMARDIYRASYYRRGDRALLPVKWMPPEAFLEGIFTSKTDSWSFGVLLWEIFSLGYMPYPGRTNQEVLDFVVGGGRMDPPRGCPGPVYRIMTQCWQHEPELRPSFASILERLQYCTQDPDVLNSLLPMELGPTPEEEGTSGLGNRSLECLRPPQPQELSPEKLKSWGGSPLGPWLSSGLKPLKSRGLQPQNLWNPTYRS
Mast/stem cell growth factor receptor Kit (Homo sapiens), P10721 [T670I], sequence (P10721 whole entry T670I): as the sequence (P10721 whole entry) above, with T670I counted along it
Tyrosine-protein kinase Lck (Homo sapiens), sequence (P06239 2-509 limits assumed): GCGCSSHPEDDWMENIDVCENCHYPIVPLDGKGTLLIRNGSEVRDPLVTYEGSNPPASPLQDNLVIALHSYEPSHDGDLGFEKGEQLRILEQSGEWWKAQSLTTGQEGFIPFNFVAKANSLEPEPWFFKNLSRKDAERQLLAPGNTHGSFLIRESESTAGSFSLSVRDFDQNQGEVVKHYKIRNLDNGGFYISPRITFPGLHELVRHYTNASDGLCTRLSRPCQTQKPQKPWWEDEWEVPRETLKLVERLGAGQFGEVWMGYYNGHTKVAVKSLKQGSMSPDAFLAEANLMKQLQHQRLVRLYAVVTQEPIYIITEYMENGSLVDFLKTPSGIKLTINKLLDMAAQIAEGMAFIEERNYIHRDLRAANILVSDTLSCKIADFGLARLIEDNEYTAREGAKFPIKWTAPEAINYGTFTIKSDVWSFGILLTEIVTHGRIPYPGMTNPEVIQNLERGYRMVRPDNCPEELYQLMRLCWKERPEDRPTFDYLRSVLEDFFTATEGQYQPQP
Hepatocyte growth factor receptor (Homo sapiens), sequence (P08581 whole entry): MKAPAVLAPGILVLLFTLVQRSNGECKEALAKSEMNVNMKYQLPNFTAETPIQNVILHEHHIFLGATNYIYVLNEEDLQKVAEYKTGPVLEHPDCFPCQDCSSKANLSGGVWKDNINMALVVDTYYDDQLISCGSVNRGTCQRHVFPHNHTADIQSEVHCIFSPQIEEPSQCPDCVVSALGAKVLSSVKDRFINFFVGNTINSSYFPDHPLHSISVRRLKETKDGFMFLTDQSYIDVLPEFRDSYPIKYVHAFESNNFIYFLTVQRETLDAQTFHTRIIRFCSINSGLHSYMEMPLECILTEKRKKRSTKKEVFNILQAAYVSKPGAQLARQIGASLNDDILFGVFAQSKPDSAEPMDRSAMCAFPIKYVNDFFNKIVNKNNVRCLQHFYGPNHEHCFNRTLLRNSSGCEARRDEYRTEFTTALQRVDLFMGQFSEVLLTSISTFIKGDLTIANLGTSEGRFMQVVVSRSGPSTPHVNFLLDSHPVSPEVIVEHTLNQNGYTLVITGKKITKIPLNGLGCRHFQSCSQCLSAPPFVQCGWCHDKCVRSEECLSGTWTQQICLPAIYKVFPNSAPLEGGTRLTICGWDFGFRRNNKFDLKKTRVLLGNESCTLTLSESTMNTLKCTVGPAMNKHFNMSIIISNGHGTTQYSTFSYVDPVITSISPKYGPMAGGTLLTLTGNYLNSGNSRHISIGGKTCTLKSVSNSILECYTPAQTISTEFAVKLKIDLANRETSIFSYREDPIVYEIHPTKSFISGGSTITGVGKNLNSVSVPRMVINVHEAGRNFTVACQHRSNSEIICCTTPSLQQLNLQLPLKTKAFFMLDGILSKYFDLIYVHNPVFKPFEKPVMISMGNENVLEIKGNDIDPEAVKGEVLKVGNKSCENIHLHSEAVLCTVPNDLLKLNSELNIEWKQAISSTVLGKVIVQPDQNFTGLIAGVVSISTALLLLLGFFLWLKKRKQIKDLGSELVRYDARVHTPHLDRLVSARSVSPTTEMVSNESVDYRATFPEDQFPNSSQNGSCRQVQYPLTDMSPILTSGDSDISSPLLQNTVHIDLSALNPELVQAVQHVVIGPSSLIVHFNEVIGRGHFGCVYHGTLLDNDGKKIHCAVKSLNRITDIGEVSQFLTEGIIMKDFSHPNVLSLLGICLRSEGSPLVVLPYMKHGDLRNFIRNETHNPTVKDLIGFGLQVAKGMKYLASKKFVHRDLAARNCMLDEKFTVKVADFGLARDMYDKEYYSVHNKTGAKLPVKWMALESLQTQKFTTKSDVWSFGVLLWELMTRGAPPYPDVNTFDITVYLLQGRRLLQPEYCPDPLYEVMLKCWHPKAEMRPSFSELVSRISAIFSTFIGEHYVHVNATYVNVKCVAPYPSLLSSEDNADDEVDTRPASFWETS
Tyrosine-protein kinase Lyn (Homo sapiens), sequence (P07948 2-512 limits assumed): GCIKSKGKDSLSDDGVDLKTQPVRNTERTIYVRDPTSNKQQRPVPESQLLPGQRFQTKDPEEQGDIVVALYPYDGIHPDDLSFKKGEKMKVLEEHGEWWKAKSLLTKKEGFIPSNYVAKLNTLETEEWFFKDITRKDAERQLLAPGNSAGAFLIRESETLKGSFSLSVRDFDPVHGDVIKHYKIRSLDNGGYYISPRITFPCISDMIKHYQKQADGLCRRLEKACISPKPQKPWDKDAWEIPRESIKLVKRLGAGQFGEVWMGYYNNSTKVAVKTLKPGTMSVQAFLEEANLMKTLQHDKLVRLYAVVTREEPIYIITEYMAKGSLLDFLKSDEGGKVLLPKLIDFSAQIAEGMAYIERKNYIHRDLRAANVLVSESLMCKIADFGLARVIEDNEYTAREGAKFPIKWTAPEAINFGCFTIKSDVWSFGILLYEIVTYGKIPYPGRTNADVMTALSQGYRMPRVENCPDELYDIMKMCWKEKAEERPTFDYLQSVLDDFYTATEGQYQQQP
Mast/stem cell growth factor receptor Kit (Homo sapiens), P10721 [V560G], sequence (P10721 whole entry V560G): as the sequence (P10721 whole entry) above, with V560G counted along it
Mast/stem cell growth factor receptor Kit (Homo sapiens), P10721 [D816V], sequence (P10721 whole entry D816V): as the sequence (P10721 whole entry) above, with D816V counted along it

Turning to `COc1ccc2cc(-c3c(-c4ccncc4)nc(-c4ccc(S(C)(=O)=O)cc4C)n3C)ccc2c1`, the inhibition in assay [1] is 4.85%; in assay [2], 1.65%; in assay [3], 4.38%; in assay [4], 2.6%; in assay [5] it was 4.5%; in assay [6] it was 1.82%. In addition, the inhibition in assay [7] was -0.08%; in assay [8], 1.82%; in assay [9], 8.97%; in [10], 3.22%; in [11] it was 5.96%; in [12], 6.65%. In addition, the inhibition in assay [13] came to 22.3%; in [14] it was 3.79%; in [15], 16.7%; in [16], 2.19%; in assay [17], 9.48%; in [18], 2.55%. Further, the inhibition in assay [19] was 4.21%; in [20], 3.24%.
Regarding `C/C(Nc1ccc(S(N)(=O)=O)cc1)=C1/C(=O)Nc2ccccc21`, the inhibition in [1] is 90.9%; in assay [2] it was -0.26%; in [3], -1.16%; in assay [4] it was 21%; in assay [5], 82.5%; in [6], 3.94%. In addition, the inhibition in [7] was 22.4%; in assay [8], -1.24%; in assay [9], 4.22%; in assay [10] it was 1.12%; in assay [11], 9.41%; in assay [12], 1.53%. Further, the inhibition is 8.14% in [13]; 0.71% in assay [14]; 6.94% in [15]; 0.6% in [16]; 9.21% in [17]; 3.68% in assay [18]. Further, the inhibition is 9.39% in assay [19] and 3.8% in assay [20].
Regarding `CS(=O)(=O)CCNCc1cc(-c2cc3c(Nc4ccc(OCc5cccc(F)c5)c(Cl)c4)ncnc3s2)cs1`, the inhibition in assay [1] is 8.47%; in [2] it was 2.03%; in assay [3], 6.26%; in assay [4], 2.2%; in assay [5] it was 5.07%; in assay [6], -1.18%. Besides, the inhibition stood at 0.47% in [7]; 2.76% in [8]; 4.18% in assay [9]; 6.05% in assay [10]; 6.25% in assay [11]; 5.45% in assay [12]. Also, the inhibition worked out at 6.19% in assay [13]; 2.93% in assay [14]; 6.07% in assay [15]; 4.4% in assay [16]; 8.06% in [17]; 7.8% in [18]. Also, the inhibition in assay [19] was 6.72%; in assay [20] it was 2.43%.
With `Cc1ccc(C(=O)NC(C)C)cc1-c1ccc(C(=O)NCC2CC2)cc1`, the inhibition in [1] was -4.83%; in assay [2] it was 14.1%; in assay [3] it was -0.69%; in assay [4] it was -3.01%; in assay [5] it was -1.47%; in [6], 1.17%. Further, the inhibition in assay [7] was 1.03%; in assay [8] it was -1.32%; in assay [9] it was 0.84%; in assay [10], -1.19%; in [11], -1.83%; in assay [12] it was -2.52%. The inhibition was -1.28% in assay [13]; -1.84% in assay [14]; -0.78% in [15]; -1.23% in assay [16]; -0.29% in assay [17]; -2.98% in [18]. For the same compound, the inhibition in [19] was -5.28%; in assay [20], -2.44%.
`COc1ccc(-c2ccc3c(NC(=O)C4CC4)n[nH]c3n2)cc1`: the inhibition in [1] turned out to be 6.98%; in assay [2], 3.21%; in [3], 2.92%; in [4], 0.56%; in [5], 3.21%; in [6], 4.61%. Besides, the inhibition was 2.87% in assay [7]; -0.02% in assay [8]; 3.64% in assay [9]; 1.94% in [10]; 1.49% in [11]; 1.25% in assay [12]. The inhibition in assay [13] turned out to be 5.43%; in assay [14], 0.89%; in [15] it was 5.03%; in assay [16], 0.16%; in assay [17] it was 3.67%; in [18] it was 1.87%. Besides, the inhibition in assay [19] stood at 7.43%; in assay [20], 0.33%.
For `CN(C)CCOc1ccc(-c2cc(-c3ccc4c(c3)CCC4=NO)c(-c3ccncc3)o2)cc1`, the inhibition in [1] is 1.55%; in assay [2], -1.77%; in assay [3] it was -0.88%; in assay [4] it was 0.11%; in [5] it was 0.36%; in assay [6], 1.5%. Moreover, the inhibition in assay [7] was 3.34%; in assay [8], 2.65%; in [9], 24.9%; in assay [10] it was -0.5%; in assay [11], -0.32%; in assay [12], 0.86%. The inhibition in assay [13] came out at 4.14%; in assay [14], 0.71%; in assay [15] it was 3.2%; in assay [17], 4.1%; in assay [18] it was 12.9%; in assay [19], 5.81%. Moreover, the inhibition in [20] is -0.04%.

(Values after ChEMBL document CHEMBL1961873, “Compounds: GSK PKIS; Assays: Nanosyn kinase panel” (2012).)
